A short description of experiment [1]: HepG2 liver cancer cell viability effects, profiling panel, resazurin fluorescence, 24 h, PK04 Diversity Set (AID 1172). Particulars: higher = more signal.
Experiment [2] is described as follows: basal S. cerevisiae growth modulation, no modifier, primary screen, OD600, strain BY4716, 24 h, basal condition (AID 1173). The note with it: OD600, 24 h, higher = more signal, called active from +8 up or from −8 down.
The nature of experiment [3]: MM1S myeloma cell viability, profiling panel, resazurin fluorescence, basal, 24 h, PK04 Diversity Set (AID 1174).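 Also: MM1S multiple myeloma cell line.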 Particulars: higher = more signal, called active from +8 up or from −8 down. A general note: The colour change of resazurin is a common sign of viable cells or microbes.
The target of experiment [4] is Dihydroorotate dehydrogenase (quinone), mitochondrial (Plasmodium falciparum (isolate 3D7)) (UniProt Q08210). Description: PfDHODH enzyme inhibitors, primary screen, biochemical, C-terminal His tag, absorbance 600 nm (AID 1175).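 Also: recombinant parasite enzyme with a five histidine tag at its C terminus.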 The note with it: DCIP absorbance 600 nm, higher = more signal, called active from +8 up or from −8 down.
Chain of Dihydroorotate dehydrogenase (quinone), mitochondrial (Plasmodium falciparum (isolate 3D7)) (Q08210 whole entry, looked up): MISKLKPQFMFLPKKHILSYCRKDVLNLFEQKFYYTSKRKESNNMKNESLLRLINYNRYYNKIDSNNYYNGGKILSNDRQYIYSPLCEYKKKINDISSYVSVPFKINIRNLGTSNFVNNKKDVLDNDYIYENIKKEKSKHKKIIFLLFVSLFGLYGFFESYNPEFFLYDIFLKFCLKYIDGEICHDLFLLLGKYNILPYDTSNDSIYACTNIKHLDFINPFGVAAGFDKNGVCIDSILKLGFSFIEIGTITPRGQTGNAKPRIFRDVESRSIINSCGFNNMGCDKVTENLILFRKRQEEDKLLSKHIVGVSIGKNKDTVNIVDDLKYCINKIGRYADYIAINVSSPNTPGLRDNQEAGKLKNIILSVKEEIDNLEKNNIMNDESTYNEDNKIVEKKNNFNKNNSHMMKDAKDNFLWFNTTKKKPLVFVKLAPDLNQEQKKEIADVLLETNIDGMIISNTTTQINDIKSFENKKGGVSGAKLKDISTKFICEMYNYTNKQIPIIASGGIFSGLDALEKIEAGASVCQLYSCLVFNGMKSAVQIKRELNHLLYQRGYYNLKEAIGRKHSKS
Experiment [5] can be described thus: P. aeruginosa biofilm formation inhibitors, primary screen, strain PAO1, LB-PBS medium, absorbance 600 nm (AID 1176). Particulars: P. aeruginosa PAO1 growth/biofilm, A600, 12 h; higher = more signal.
Experiment [6] in a line: S. cerevisiae RM11-1a growth modifiers, primary screen, strain RM11-1a, OD600, basal, 24 h (AID 1177).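 Also: cultures grown under basal conditions with no added stressor.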 Particulars: OD600, 24 h, higher = more signal, called active from +8 up or from −8 down.
Experiment [7] is described as follows: E. coli acrAB mutant growth effects, primary screen, E. coli filamentation inducers, strain DRC39, OD650, 24 h (AID 1178).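 Also: growth measured as culture turbidity by optical density at 650 nm.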 Particulars: higher = more signal, called active from +8 up or from −8 down.
A short description of experiment [8]: E. coli acrAB mutant growth effects, primary screen, E. coli filamentation inducers, strain DRC39, OD650, 48 h (AID 1179).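 Also: screen aims at cell division blockers that make cells filament.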 Particulars: E. coli DRC39 delta-acrAB growth, higher = more signal, called active from +8 up or from −8 down.
Experiment [9] in a line: RPMI8226 myeloma cell viability, profiling panel, resazurin fluorescence, basal, 24 h, PK04 Diversity Set (AID 1180).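 Also: RPMI8826 multiple myeloma cell line at 5000 cells per well.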 Particulars: higher = more signal.
Experiment [10] addresses E3 ubiquitin-protein ligase XIAP (Homo sapiens) (UniProt P98170). Description: XIAP binders, primary screen, biophysical, small-molecule microarray, fluorescence 635 nm (AID 1181).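 Also: score merges 667 nm emission and signal to noise over triplicate slides.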 Particulars: small-molecule microarray binding, higher = more signal.
Experiment [11] deals with XIP peptide (Xip251-270) binding. In words: small-molecule binders of XIP peptide, primary screen, biochemical, small-molecule microarray, fluorescence 635/667 nm, 0.1 µg/mL protein (AID 1182). Particulars: fluorescent protein binding, 635 nm, higher = more signal, called active from +8 up or from −8 down.
For a further experiment, the system named is XIP peptide (Xip251-270). In words: small-molecule binders of XIP peptide, primary screen, biochemical, small-molecule microarray, fluorescence 635/667 nm, 0.5 µg/mL protein (AID 1183). The note with it: small-molecule microarray binding, fluorescence 635 nm; higher = more signal.
Experiment [12] is described as follows: Plasmodium falciparum growth inhibition, primary screen, strain 3D7, DAPI fluorescence, 100 nL (AID 1184).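 Also: parasites grown inside human red blood cells in medium with human serum.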 Particulars: P. falciparum 3D7 growth, 3 d, higher = more signal.
Experiment [13] deals with Homeobox protein Hox-A13 (Mus musculus) (UniProt Q62424). In words: inhibitors of HoxA13-DNA binding, primary screen, biochemical, fluorescence polarization, labeled oligonucleotide (AID 1185). The note with it: 15 min, higher = more signal, called active from +8 up or from −8 down. A general note: Fluorescence polarisation rises when a labelled molecule tumbles more slowly, as on binding a larger partner.
Chain of Homeobox protein Hox-A13 (Mus musculus) (Q62424 whole entry, looked up): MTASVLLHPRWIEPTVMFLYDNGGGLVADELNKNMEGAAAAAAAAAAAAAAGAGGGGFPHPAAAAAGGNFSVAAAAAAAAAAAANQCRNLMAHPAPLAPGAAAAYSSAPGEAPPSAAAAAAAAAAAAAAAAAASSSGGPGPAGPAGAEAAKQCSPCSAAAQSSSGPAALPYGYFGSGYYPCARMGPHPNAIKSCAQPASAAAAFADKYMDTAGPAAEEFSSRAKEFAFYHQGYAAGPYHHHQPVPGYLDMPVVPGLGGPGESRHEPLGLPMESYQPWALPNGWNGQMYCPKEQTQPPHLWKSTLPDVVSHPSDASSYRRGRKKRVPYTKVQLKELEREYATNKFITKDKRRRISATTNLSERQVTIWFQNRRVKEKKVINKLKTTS

The nature of experiment [14]: inhibitors of hydroxyurea-induced Chk1 phosphorylation, primary screen, imaging, HeLa, phospho-Chk1 antibody, percent positive cells (AID 1186). The note with it: hydroxyurea-induced phospho-Chk1 immunofluorescence imaging, higher = more signal.
Experiment [15] is described as follows: inhibitors of hydroxyurea-induced Chk1 phosphorylation, primary screen, imaging, HeLa, phospho-Chk1 nuclear intensity (AID 1187). Particulars: hydroxyurea-induced phospho-Chk1 immunofluorescence imaging, higher = more signal.

Active and inactive are the calls of the source. Unless noted, no rule for the calls is given here.

This note sets out measurements from PubChem BioAssay.

Chain of E3 ubiquitin-protein ligase XIAP (Homo sapiens) (P98170 whole entry, looked up): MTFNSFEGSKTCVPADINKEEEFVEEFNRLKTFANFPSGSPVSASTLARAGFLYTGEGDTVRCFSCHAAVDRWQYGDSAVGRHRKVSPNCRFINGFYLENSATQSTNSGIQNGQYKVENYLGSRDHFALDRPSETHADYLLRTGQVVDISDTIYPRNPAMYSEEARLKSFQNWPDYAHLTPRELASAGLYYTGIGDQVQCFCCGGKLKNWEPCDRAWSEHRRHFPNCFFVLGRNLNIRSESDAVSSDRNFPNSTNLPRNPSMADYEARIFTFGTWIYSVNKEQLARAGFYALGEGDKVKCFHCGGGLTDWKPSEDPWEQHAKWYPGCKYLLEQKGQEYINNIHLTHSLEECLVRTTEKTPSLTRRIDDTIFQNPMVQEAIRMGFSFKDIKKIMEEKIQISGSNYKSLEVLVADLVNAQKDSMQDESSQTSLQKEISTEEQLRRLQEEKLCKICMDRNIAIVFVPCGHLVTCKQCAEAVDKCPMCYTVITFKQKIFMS

For the compound `CN(C)C(=O)[C@@]1(Cc2ccccc2CN=[N+]=[N-])COC(c2ccc(OCCCO)cc2)=N1`, the z-score in experiment [1] is 1.01; in experiment [2], -4.86 (inactive); in experiment [3], -1.19 (inactive); in experiment [5] it was -0.732 (inactive); in [6], 3.73 (inactive); in [7], 1.04 (inactive). The z-score in experiment [8] is 1.58 (inactive); in experiment [9] it was 0.196; in experiment [12] it was -2.08; in experiment [13], -5.02 (inactive); in experiment [14] it was -0.439 (inactive); in [15], -0.521 (inactive). Moreover, the composite z-score in [4] is -0.311 (inactive); in experiment [10], 0.153; in [11], 0.182 (inactive); with XIP peptide (Xip251-270), 0.62.

Turning to `C=C(COC)/C(=C/C[C@H](OC(C)=O)c1ccccc1OCCO)c1cc(C(=O)OC)ccc1OC`, the z-score in experiment [1] was -0.216; in [2], -1.14 (inactive); in experiment [3] it was 0.181 (inactive); in [5], -0.718 (inactive); in experiment [6], 0.0505 (inactive); in [7], -0.474 (inactive). The z-score in experiment [8] is -0.653 (inactive); in experiment [9] it was -0.776; in [12], -2.75; in experiment [13] it was -4.27 (inactive); in experiment [14], -1.15 (inactive); in experiment [15] it was -1.14 (inactive). The composite z-score is -1.68 (inactive) in experiment [4], -0.239 in experiment [10], 0.117 (inactive) in experiment [11] and 0.788 in the experiment on XIP peptide (Xip251-270).

For the compound `NC(=O)N1C(=O)C2C(C1=O)C1C=C(CCCO)C2C(C2CC2)N1Cc1sc2ccccc2c1Cl` (configuration not stated), the z-score in [1] is 0.146; in experiment [2], -6.04 (inactive); in experiment [3], 0.691 (inactive); in experiment [5], -0.0099 (inactive); in [6], 0.269 (inactive); in experiment [7] it was 0.718 (inactive). Besides, the z-score is 0.152 (inactive) in experiment [8]; 0.555 in experiment [9]; -0.672 in experiment [12]; -4.04 (inactive) in experiment [13]; -0.273 (inactive) in experiment [14]; -0.171 (inactive) in [15]. Moreover, the composite z-score in [4] is -0.744 (inactive); in [10], 0.0374; in experiment [11], 0.632 (inactive); in the experiment with XIP peptide (Xip251-270) it was 0.692.

`Cc1ccc(S[C@]2(C(=O)NC3CC3)CC(=O)N(C(C)C)[C@@H]2c2ccc(CO)cc2I)cc1`: the z-score is 0.0662 in experiment [1]; -3.47 (inactive) in experiment [2]; -2.29 (inactive) in [3]; -0.227 (inactive) in [5]; -2.02 (inactive) in experiment [6]; 0.741 (inactive) in [7]. Further, the z-score in [8] is 0.617 (inactive); in experiment [9] it was -2.37; in experiment [12], -1.63; in experiment [13], -4.06 (inactive); in experiment [14], -0.248 (inactive); in experiment [15], -0.439 (inactive). Also, the composite z-score in [4] was -0.632 (inactive); in [10], -0.02; in experiment [11] it was 0.717 (inactive); with XIP peptide (Xip251-270), 0.682.

With `COC(=O)C(CC#Cc1ccc2c(c1)[C@]1(C(=O)N2)[C@H](c2ccccc2OCCO)N2[C@H](c3ccccc3)[C@H](c3ccccc3)OC(=O)[C@H]2[C@@H]1C(=O)N1CCc2cc(OC)c(OC)cc2C1)C(=O)OC`, the z-score was 0.0231 in experiment [1]; 1.07 (inactive) in experiment [2]; -1.07 (inactive) in experiment [3]; 2.83 (inactive) in experiment [5]; 1.79 (inactive) in experiment [6]; 0.021 (inactive) in [7]. Also, the z-score in [8] is 0.761 (inactive); in experiment [9], -0.918; in experiment [12] it was -2.19; in experiment [13] it was 3.17 (inactive); in experiment [14] it was -0.0586 (inactive); in [15], -0.139 (inactive). In addition, the composite z-score in experiment [4] is -0.653 (inactive); in experiment [10], 0.132; in experiment [11], -0.19 (inactive); in the experiment on XIP peptide (Xip251-270), 0.621.

As for `CCN(CC)c1ccc(N2CC=CC34O[C@@H]5C=CCCOC(=O)C5[C@H]3C(=O)N(C(C)CO)[C@@H]4C2=O)cc1` (some centres not stated), the z-score was 0.452 in experiment [1]; -0.315 (inactive) in [2]; 0.172 (inactive) in [3]; 0.398 (inactive) in experiment [5]; 0.126 (inactive) in [6]; -0.491 (inactive) in experiment [7]. The z-score is -0.693 (inactive) in experiment [8]; 0.399 in experiment [9]; 0.479 in experiment [12]; -6.31 (inactive) in experiment [13]; 1.74 (inactive) in [14]; 0.865 (inactive) in experiment [15]. The composite z-score in [4] is -0.0558 (inactive); in experiment [10] it was 0.741; in [11] it was 0.587 (inactive); with XIP peptide (Xip251-270), 0.77.

As for `COCCn1c(C(=O)N(C)C)cc2c1C[C@H]1CN(C(=O)c3ccccc3)[C@@](Cc3ccc(OC)cc3)(C(=O)OC)[C@@H]21`, the z-score in experiment [1] was -0.17; in experiment [2], 1.63 (inactive); in experiment [3] it was -1.43 (inactive); in experiment [5] it was 0.784 (inactive); in [6], 1.03 (inactive); in experiment [7], -0.134 (inactive). The z-score in experiment [8] is -0.289 (inactive); in experiment [9], -1.81; in experiment [12], -1.45; in [13] it was -3.91 (inactive); in experiment [14] it was 0.688 (inactive); in experiment [15], 0.542 (inactive). Further, the composite z-score in experiment [4] was -0.271 (inactive); in [10], 0.131; in experiment [11], 0.116 (inactive); in the experiment with XIP peptide (Xip251-270), 0.435.
